Experimental data reported in the supplement of paper PMC9262897, “Low-cost anti-mycobacterial drug discovery using engineered E. coli” (Nature Communications, 2022).
Counter-ions that a name gives are not always drawn. ± gives the standard deviation of the averaged measurements.

Columns and labels:
Test in all cases: growth (OD600 after 10 h); higher = more growth (less inhibition)
[1] = tested on: E. coli TESEC Alr+ wild-type control; conditions: compound 0.1 mM; raw OD600 reference: median of DMSO wells 0.241, cell-free background 0.041
Protocol: (§1)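 TESEC Mtb Alr E. coli, or the Alr+ wild-type control, in 384-well plates with Prestwick library compounds at 0.1 mM and 1% DMSO, across arabinose induction levels of 1E3 to 1E7 nM. Growth is read as OD600 after 10 h at 37 °C in triplicate biological replicates.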

E. coli TESEC Mtb Alr [2] = conditions: compound 0.1 mM
Protocol: as §1

E. coli TESEC Mtb Asd = conditions: compound 0.1 mM
Protocol: (§2)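 TESEC E. coli strains in which the native enzyme is deleted and replaced by arabinose-inducible Mtb Asd, DapB, CysH or TrpD, each grown in its selective medium. Strains were screened against the Prestwick library at 0.1 mM and 1% DMSO in 384-well format at low and high arabinose induction. Growth is read as OD600 after 10 h in triplicate.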

E. coli TESEC Mtb DapB = conditions: compound 0.1 mM
Protocol: as §2

[3] = tested on: E. coli TESEC Alr+ wild-type control; conditions: compound 0.1 mM; raw OD600 reference: median of DMSO wells 0.49, cell-free background 0.052
Protocol: (§3)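 TESEC Mtb Alr E. coli (ΔaraC ΔtolC ΔentC Δalr ΔdadX, arabinose-inducible Mtb Alr) or the Alr+ wild-type control strain, grown in defined M9-fructose medium without D-alanine in 96-well plates with Prestwick library compounds at 0.1 mM and 1% DMSO. Low Alr induction is 0.1 µM arabinose and high induction is 10 mM arabinose.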

E. coli TESEC Mtb Alr [4] = conditions: compound 0.1 mM; remark: listed apart in the source
Protocol: as §3

[5] = arabinose 1000 nM, raw OD600 reference: median of DMSO wells 0.294, cell-free background 0.041
[6] = arabinose 10000 nM, raw OD600 reference: median of DMSO wells 0.264, cell-free background 0.041
[7] = arabinose 100000 nM, raw OD600 reference: median of DMSO wells 0.201, cell-free background 0.041
[8] = arabinose 1000000 nM, raw OD600 reference: median of DMSO wells 0.193, cell-free background 0.041
[9] = arabinose 10000000 nM, raw OD600 reference: median of DMSO wells 0.146, cell-free background 0.041
[10] = arabinose induction (level): High, raw OD600 reference: median of DMSO wells 0.331, cell-free background 0.041
[11] = arabinose induction (level): Low, raw OD600 reference: median of DMSO wells 0.417, cell-free background 0.041
[12] = arabinose induction (level): High, raw OD600 reference: median of DMSO wells […], cell-free background 0.041
[13] = arabinose induction (level): Low, raw OD600 reference: median of DMSO wells 0.227, cell-free background 0.041
[14] = arabinose 100 nM, raw OD600 reference: median of DMSO wells 0.413, cell-free background 0.052
[15] = arabinose 10000000 nM, raw OD600 reference: median of DMSO wells […], cell-free background 0.052

| SMILES | growth [1] | growth (E. coli TESEC Mtb Alr [2]; [5]) | growth (E. coli TESEC Mtb Alr [2]; [6]) | growth (E. coli TESEC Mtb Alr [2]; [7]) | growth (E. coli TESEC Mtb Alr [2]; [8]) | growth (E. coli TESEC Mtb Alr [2]; [9]) | growth (E. coli TESEC Mtb Asd; [10]) | growth (E. coli TESEC Mtb Asd; [11]) | growth (E. coli TESEC Mtb DapB; [12]) | growth (E. coli TESEC Mtb DapB; [13]) | growth [3] | growth (E. coli TESEC Mtb Alr [4]; [14]) | growth (E. coli TESEC Mtb Alr [4]; [15]) |
| --- | --- | --- | --- | --- | --- | --- | --- | --- | --- | --- | --- | --- | --- |
| C=CCOc1ccccc1OCC(O)CNC(C)C (stereo not drawn) [Oxprenolol hydrochloride] | 0.2186 ± 0.001 | 0.281 ± 0.0082 | 0.271 ± 0.0046 | 0.1983 ± 0.00078 | 0.208 ± 0.023 | 0.141 ± 0.0071 | 0.332 ± 0.062 | 0.368 ± 0.013 | 0.204 ± 0.0052 | 0.225 ± 0.031 | 0.554 ± 0.095 | 0.414 ± 0.0042 | 0.357 ± 0.0083 |
| CC1(C)S[C@@H]2[C@H](NC(=O)[C@H](N)c3ccc(O)cc3)C(=O)N2[C@H]1C(=O)O [Amoxicillin] | 0.242 ± 0.006 | 0.297 ± 0.0057 | 0.251 ± 0.0052 | 0.211 ± 0.033 | 0.186 ± 0.0034 | 0.14 ± 0.0024 | 0.358 ± 0.097 | 0.321 ± 0.037 | 0.217 ± 0.029 | 0.259 ± 0.046 | 0.572 ± 0.07 | 0.422 ± 0.011 | 0.378 ± 0.0083 |
| CNS(=O)(=O)Cc1ccc2[nH]cc(CCN(C)C)c2c1 [Sumatriptan succinate] | 0.226 ± 0.0042 | 0.298 ± 0.019 | 0.258 ± 0.0057 | 0.2 ± 0.024 | 0.193 ± 0.0067 | 0.137 ± 0.0028 | 0.372 ± 0.026 | 0.503 ± 0.03 | 0.206 ± 0.018 | 0.221 ± 0.028 | 0.441 ± 0.017 | 0.417 ± 0.0056 | 0.353 ± 0.0071 |
| Nc1ccc(S(N)(=O)=O)cc1 [Sulfanilamide] | 0.249 ± 0.008 | 0.302 ± 0.011 | 0.2715 ± 0.0023 | 0.248 ± 0.014 | 0.205 ± 0.0051 | 0.142 ± 0.0052 | 0.318 ± 0.027 | 0.446 ± 0.0081 | 0.217 ± 0.022 | 0.263 ± 0.038 | 0.507 ± 0.044 | 0.388 ± 0.033 | 0.386 ± 0.0053 |
| Cn1cnc2c1c(=O)[nH]c(=O)n2C [Theobromine] | 0.255 ± 0.0061 | 0.313 ± 0.018 | 0.289 ± 0.015 | 0.218 ± 0.02 | 0.189 ± 0.0034 | 0.155 ± 0.011 | 0.483 ± 0.0089 | 0.454 ± 0.03 | 0.206 ± 0.008 | 0.249 ± 0.036 | 0.461 ± 0.015 | 0.404 ± 0.014 | 0.365 ± 0.022 |
| CC(=O)OCC(=O)[C@@]1(O)CC[C@H]2[C@@H]3CCC4=CC(=O)C=C[C@]4(C)[C@@]3(F)[C@@H](O)C[C@@]21C [Isoflupredone acetate] | 0.206 ± 0.028 | 0.266 ± 0.019 | 0.22 ± 0.0097 | 0.213 ± 0.015 | 0.128 ± 0.0061 | 0.13 ± 0.0065 | 0.348 ± 0.046 | 0.413 ± 0.056 | 0.21 ± 0.01 | 0.253 ± 0.038 | 0.422 ± 0.029 | 0.389 ± 0.0064 | 0.286 ± 0.01 |
| O=C(O)CNC(=O)C(CS)Cc1ccccc1 (stereo not drawn) [Thiorphan] | 0.26 ± 0.0069 | 0.305 ± 0.013 | 0.2568 ± 0.0017 | 0.252 ± 0.037 | 0.172 ± 0.003 | 0.167 ± 0.0089 | 0.3 ± 0.069 | 0.382 ± 0.034 | 0.202 ± 0.019 | 0.236 ± 0.019 | 0.475 ± 0.036 | 0.409 ± 0.0074 | 0.348 ± 0.021 |
| CC(C)NC[C@H](O)COc1ccc(CC(N)=O)cc1 [(S)-(-)-Atenolol] | 0.244 ± 0.0056 | 0.288 ± 0.016 | 0.2708 ± 0.0025 | 0.214 ± 0.04 | 0.184 ± 0.0026 | 0.1491 ± 0.0014 | 0.287 ± 0.095 | 0.343 ± 0.051 | 0.193 ± 0.037 | 0.222 ± 0.03 | 0.528 ± 0.092 | 0.413 ± 0.01 | 0.341 ± 0.022 |
| CNNCc1ccc(C(=O)NC(C)C)cc1 [Procarbazine hydrochloride] | 0.251 ± 0.0067 | 0.304 ± 0.012 | 0.282 ± 0.0077 | 0.217 ± 0.028 | 0.177 ± 0.019 | 0.151 ± 0.0024 | 0.359 ± 0.043 | 0.476 ± 0.083 | 0.2 ± 0.017 | 0.27 ± 0.022 | 0.454 ± 0.01 | 0.4235 ± 0.0022 | 0.312 ± 0.02 |
| CC=CC1=C(C(=O)O)N2C(=O)[C@@H](NC(=O)[C@H](N)c3ccc(O)cc3)[C@H]2SC1 [Cefprozil] | 0.223 ± 0.0095 | 0.303 ± 0.0056 | 0.269 ± 0.016 | 0.184 ± 0.0039 | 0.194 ± 0.021 | 0.163 ± 0.0058 | 0.259 ± 0.048 | 0.417 ± 0.022 | 0.204 ± 0.0084 | 0.255 ± 0.039 | 0.543 ± 0.068 | 0.414 ± 0.017 | 0.374 ± 0.015 |
| OCCOCCN1CCN(C(c2ccccc2)c2ccc(Cl)cc2)CC1 (stereo not drawn) [Hydroxyzine dihydrochloride] | 0.142 ± 0.0048 | 0.202 ± 0.0073 | 0.243 ± 0.004 | 0.171 ± 0.0032 | 0.11 ± 0.0035 | 0.1214 ± 0.0011 | 0.164 ± 0.0026 | 0.27 ± 0.013 | 0.182 ± 0.011 | 0.239 ± 0.048 | 0.45 ± 0.02 | 0.421 ± 0.009 | 0.219 ± 0.011 |
| CNCCc1ccccn1 [Betahistine mesylate] | 0.251 ± 0.0026 | 0.302 ± 0.006 | 0.269 ± 0.0066 | 0.243 ± 0.047 | 0.182 ± 0.0047 | 0.164 ± 0.005 | 0.299 ± 0.087 | 0.4 ± 0.042 | 0.217 ± 0.025 | 0.25 ± 0.017 | 0.557 ± 0.1 | 0.408 ± 0.014 | 0.319 ± 0.025 |
| N[C@@H]1CONC1=O [D-cycloserine] | 0.246 ± 0.0051 | 0.0374 ± 0.00045 | 0.0389 ± 0.00083 | 0.277 ± 0.0054 | 0.155 ± 0.0017 | 0.132 ± 0.0031 | 0.252 ± 0.066 | 0.354 ± 0.081 | 0.2176 ± 0.0016 | 0.245 ± 0.044 | 0.399 ± 0.14 | 0.0455 ± 0.00047 | 0.328 ± 0.015 |
| CCN(CC)CCNC(=O)c1ccc(N)cc1 [Procainamide hydrochloride] | 0.239 ± 0.0037 | 0.306 ± 0.019 | 0.2558 ± 0.0023 | 0.209 ± 0.043 | 0.192 ± 0.002 | 0.141 ± 0.0042 | 0.341 ± 0.0095 | 0.42 ± 0.039 | 0.192 ± 0.015 | 0.201 ± 0.0082 | 0.634 ± 0.046 | 0.408 ± 0.01 | 0.364 ± 0.0095 |
| CN(C)CCOc1ccc(/C(=C(/CCCl)c2ccccc2)c2ccccc2)cc1 [Toremifene] | 0.0414 ± 0.0014 | 0.04087 ± 0.0004 | 0.04003 ± 0.00032 | 0.0409 ± 0.00036 | 0.04023 ± 0.00025 | 0.04073 ± 0.00021 | 0.0528 ± 0.00055 | 0.057 ± 0.0021 | 0.0495 ± 0.0014 | 0.0508 ± 0.001 | 0.0478 ± 0.00064 | 0.0666 ± 0.015 | 0.0577 ± 0.0032 |
| CN(C)CC/C=C1/c2ccccc2Sc2ccc(Cl)cc21 [Chlorprothixene hydrochloride] | 0.0398 ± 0.0002 | 0.0409 ± 0.001 | 0.03943 ± 0.00032 | 0.04043 ± 0.00038 | 0.042 ± 0.0051 | 0.0425 ± 0.00068 | 0.0468 ± 0.00058 | 0.0472 ± 0.0011 | 0.0467 ± 0.00076 | 0.0463 ± 0.00046 | 0.157 ± 0.12 | 0.41 ± 0.0049 | 0.0664 ± 0.0082 |
